High-throughput results (PubChem BioAssay)
Many of the other results were omitted from the sample, so hits are more common in it than they were.
NS1 inh: influenza NS1 inhibition. Potency, µM (titrated, usually from 46.1 µM), for inactives: at the highest dose activity, positive = more growth. AID 2326. actives 0.4% (n = 270,000); calls by dose curve; further: potency means the concentration at half of the fitted maximal effect; actives are rising curves; nearly all actives have a fitted effect of over 50% in size
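OD600 was taken as the measure of yeast growth restored by compound in an NS1-expressing S. cerevisiae strain. Cells had been washed out of glucose medium and diluted 1:100 into galactose -URA medium, pH 6.0.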
AmpC inh no detg: blocks E. coli AmpC beta-lactamase in detergent-free assay; P00811; actives 0.52% (n = 330,000); Potency, µM (titrated, usually from 57.1 µM), for the others: at the top dose activity change, negative = inhibition, hits mostly inhibitors; AmpC nitrocefin hydrolysis, absorbance 480 nm, 0.0001% Triton;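 further: potency means the concentration at half of the fitted maximal effect; plate controls were no compound for no effect and no enzyme for full effect; nearly all actives have a fitted effect of over 20% in size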
Target sequence (P00811 whole entry, looked up): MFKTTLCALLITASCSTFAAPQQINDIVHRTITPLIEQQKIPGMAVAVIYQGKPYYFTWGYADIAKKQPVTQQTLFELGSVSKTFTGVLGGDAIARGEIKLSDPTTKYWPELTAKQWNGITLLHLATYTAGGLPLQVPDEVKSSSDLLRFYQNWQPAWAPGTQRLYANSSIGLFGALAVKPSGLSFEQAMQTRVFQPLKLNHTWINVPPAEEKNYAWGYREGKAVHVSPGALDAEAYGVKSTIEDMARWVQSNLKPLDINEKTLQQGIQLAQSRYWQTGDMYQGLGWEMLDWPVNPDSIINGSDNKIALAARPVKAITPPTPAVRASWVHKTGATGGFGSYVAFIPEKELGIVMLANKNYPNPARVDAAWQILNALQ
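20 mM phosphate pH 7.0 + 0.01% (detergent screen) or 0.0001% Triton X-100; 5.3 nM AmpC reagent; cpd preinc 15 min RT; nitrocefin (800 uM stock) to start; A480 q20 s × 4 min; Activity was normalised to no-enzyme and no-compound control wells.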
AmpC detergent: blocks E. coli AmpC beta-lactamase in detergent assay | AmpC hydrolysis of nitrocefin, absorbance 480 nm, 0.01% Triton | actives 0.041% (n = 370,000) | Potency, µM (titrated, usually from 114 µM), inactives show at the highest dose activity change, negative = inhibition, actives largely listed as inhibitors;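 further: potency means the concentration at half of the fitted maximal effect; 0% = no-compound wells and -100% = no-enzyme wells; nearly all actives have a fitted effect of over 25% in size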
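AmpC (5.3 nM in the dispensed reagent) in 20 mM phosphate pH 7.0 with 0.01% (detergent screen) or 0.0001% Triton X-100 was preincubated with compounds for 15 min at room temperature. Nitrocefin was then added from an 800 uM solution, and hydrolysis was followed at 480 nm.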
Cycloheximide cs: counter-screen hit for Shiga toxin inhibitors, cycloheximide; actives 12% (n = 300,000); AID 2314; max response, %; cell reporter, cycloheximide protein synthesis inhibition counterscreen; in the data active means max response mostly above about 13%, no sharp cut-off; inactive means mostly below about 14%; further: read at 38.3 µM for the half of the compounds with a filed dose; 0% is about no effect
Shiga inhibitor: Shiga toxin inhibition. Vero cells, Shiga toxin protein synthesis inhibition reporter. inhibition, % at 38.7 µM. actives 9.2% (n = 290,000). AID 2315; in the data active means inhibition mostly above about 28%, no sharp cut-off; inactive means mostly below about 43%; further: 0% is about no effect
* marks the source's active call; other numbers are inactive results; i = inactive; ? = inconclusive; / = not tested or not shown; [ ] = another dose, or the depositor's remark. Unless noted, the call rests on the fitted dose curve; in most records, active means well fitted curve in the direction sought with a large enough effect; inconclusive means small, poorly fitted or top-dose-only effect, or another doubt; inactive means no such curve, though single readings can be large; an effect the other way counts as inactive or inconclusive.

SMILES | NS1 inh | AmpC inh no detg | AmpC detergent | Cycloheximide cs | Shiga inhibitor
COc1ccc(/C=C2\CCc3ccccc3C2=O)cc1Cn1nc(C)cc1C | 5% | 9% | -1% | 21* | 44
CCCC(=O)c1ccc(N2CCOCC2)c(F)c1 | -2% | -5% | 0% | 38* | 68*
CC(=O)Nc1c(C(=O)O)oc2ccccc12 | -1% | -12% | -10% | 24* | 41
CC(C)(C)C1CCc2c(sc3ncn(N)c(=N)c23)C1 (stereo not given) | -6% | 35% | -2% | 13* | 40
O=C(COc1ccc(F)cc1Br)N1CCc2ccccc21 | 2% | -10% | 0% | 42* | 47*
Cc1cc(=O)[nH]c(SCc2csc(-c3ccccc3)n2)n1 | -18% | -5% | ? | 20* | 24
NC(=O)NCCS[C@H]1CCCC[C@@H]1O | 1% | / | / | / | /
Cc1ccc2occ(CC(=O)Nc3ccc(Cl)c(C(F)(F)F)c3)c2c1 | / | / | 11% | / | /
CCc1cc(C(=O)Nc2c(C)nn(Cc3ccc(C)cc3)c2C)no1 | / | / | 17% | / | /
S=c1[nH]nc(-c2cc(-c3ccco3)[nH]n2)n1-c1ccccc1Cl | 14% | -38% | -6% | 3 | 7
Cc1nn(-c2ccccc2)c(Cl)c1C(=O)NCC(=O)O | 3% | -18% | -4% | -1 | -23
CN(C(=O)c1cc(-c2ccc3c(c2)OCO3)on1)c1ccccc1 | -13% | -47% | -10% | 34* | 95*
CC(Sc1ccsc1[N+](=O)[O-])C(=O)NCCc1ccc(Cl)cc1 (stereo not given) | 2% | -24% | -14% | -2 | -11
COc1ccc(/C=C2/CCc3ccccc3C2=O)cc1CN1CCOCC1 | -9% | 177% | -14% | 51* | 92*
O=C(Nc1nnc(COc2ccccc2)s1)c1ccco1 | ? | -1% | -3% | 1 | -6
Cc1cccc(NC(=O)CCC2CCN(C(=O)c3ccc(C)s3)CC2)c1 | 12% | 40% | 0% | 22* | 14
Cc1cc(C)nc(NC(=O)c2ccc(Cl)c(Cl)c2)n1 | 2% | 1% | 8% | 3 | 11
O=C(Nc1cccc(Cl)c1)Nc1nccs1 | -87% | -28% | 3% | 69* | 98*
N#C/C(=C/c1ccc2c(c1)OCO2)C(=O)NCCc1c[nH]c2ccccc12 | -7% | 0.28µM* | 6% | -1 | 7
O=C(Nc1ccccc1C(=O)Nc1ccc2c(c1)OCO2)c1cccs1 | -2% | -36% | -5% | 17* | 43
Cc1cc(Cl)ccc1OCCSc1nnc(-c2cccs2)o1 | / | / | 12% | / | /
COc1ccc(OCC(O)COc2ccc(OC)cc2)cc1 | -47% | 16% | -9% | 1 | -8
Cc1cccc(C)c1NC(=O)c1c(C)nn(-c2ccccc2)c1Cl | -6% | ? | -4% | -1 | -5
Cc1ccccc1NC(=O)C(=O)NCc1ccccn1 | -2% | -4% | 3% | 27* | 12
CC1=CC[C@@]23CCCN2C(=O)CCC[C@H]3C1 | / | -12% | / | 9 | i
SMILES | NS1 inh | AmpC inh no detg | AmpC detergent | Cycloheximide cs | Shiga inhibitor
COc1ccc(OC)c(C(=O)CC2OC(=O)c3ccccc32)c1 (stereo not given) | -14% | -32% | ? | -4 | -5
Cc1ccc(S(=O)(=O)NC(=O)Nc2cc(C)on2)cc1 | 5% | -16% | ? | 1 | -6
O=C(O)c1ccc(N=NN2CCCCCC2)cc1 | 16% | -16% | ? | 42* | 74*
Cc1nnc(NC(=O)c2ccccc2)s1 | / | / | -1% | / | /
O=[N+]([O-])c1ccc(OCCN2CCNCC2)cc1 | -4% | 5% | -6% | -4 | -7
C=CCNC(=S)Nc1ccc(C)cc1[N+](=O)[O-] | 2% | 0%[2.29 µM] | 1% | 15 | 26
Fc1ccc(-c2nnc(Cc3ccc(Cl)cc3)o2)cc1 | -32% | 135% | -1% | 36* | 59*
